Results on 66 molecules are retold here after article PMC4552634, “A New Set of Chemical Starting Points with Plasmodium falciparum Transmission-Blocking Potential for Antimalarial Drug Discovery” (PLoS ONE, 2015).

For orientation: % Inhibition means the relative decrease from the control value, in per cent.

Among all 13,000 compounds or so, about 3,200 (25%) showed an effect of 50% or more. The list shows a part of the results.

In this assay the test system is P. falciparum stage V gametocytes. The arrangement: BacTiter-Glo ATP luminescence viability of purified stage V gametocytes in 384-well plates, per cent inhibition versus DMSO. As to conditions: 48 h, 5 µM; inhibitor.
As for `N#Cc1ccc(CN2CCC(Oc3ccc(NC(=O)c4ccco4)cc3Cl)CC2)cc1` [TCMDC-133957], the “% Inhibition” value is 8.133%.

Consider `Cc1nc(N)nc(N)c1-c1ccc(Br)c([N+](=O)[O-])c1` [TCMDC-138071], for which the “% Inhibition” value is listed as 1.652%.

For the molecule `CCc1nc(N)nc(N)c1-c1ccc(F)cc1` [TCMDC-137722], the “% Inhibition” value is given as 5.569%.

Consider `Cc1cc2nc(-c3ccc(/C=C/C(=O)NC4CCN(Cc5ccccc5)CC4)cc3)[nH]c2cc1C` [TCMDC-140434], for which the “% Inhibition” value stood at 78.1%.

Turning to `O=C(Nc1ccc(C(F)(F)F)cc1)NC1CCN(c2ccnc3ccccc23)CC1` [TCMDC-133587], the “% Inhibition” value was found to be 54.56%.

For the molecule `O=C(/C=C/c1ccc(Cl)c(Cl)c1)N1CCN(C(=O)Nc2cccc(C(F)(F)F)c2)CC1` [TCMDC-135944], the “% Inhibition” value is reported as -35.14%.

Turning to `Cc1cccc2[nH]c(-c3cccc(-c4cccc(NC(=O)C5CC(=O)Nc6ccccc65)c4)c3)nc12` (stereo not drawn) [TCMDC-137097], the “% Inhibition” value came out at 79.84%.

Turning to `Cc1ccc(Cn2ncc(N3CCC(N)CC3)c(Cl)c2=O)cc1NC(=O)Nc1ccc(-c2ccccc2)cc1` [TCMDC-141932], the “% Inhibition” value was found to be 107.1%.

Regarding `CC1CN(c2ccc3occ(C(=O)Nc4ccc(-c5ccncc5)c(Cl)c4)c3c2)CC(C)N1C` (stereo not drawn) [TCMDC-141360], the “% Inhibition” value was 38.63%.

Regarding `Cc1ccc(NC(=O)c2ccc3ncccc3c2)cc1OC1CCN(C(C)C)C1` (stereo not drawn) [TCMDC-133739], the “% Inhibition” value amounted to 24.97%.

With `CS(=O)(=O)N1CC2(CCN(CCC(NC(=O)NCc3ccccc3Cl)c3ccc(Cl)c(Cl)c3)CC2)c2ccccc21` (stereo not drawn) [TCMDC-141768], the “% Inhibition” value is given as 10.44%.

For the molecule `CCOC(=O)c1c(C)n(-c2ccccc2)c2ccc(O)cc12` [TCMDC-125483], the “% Inhibition” value is given as -27.27%.

For the molecule `NC(=NCc1ccc(O)cc1)Nc1nc(-c2ccc(OCCCn3ccnc3)cc2)cs1` [TCMDC-138936], the “% Inhibition” value is on record as -10.17%.

As to `CCn1c(-c2nonc2N)nc2cnc(Oc3cccc(NC(=O)c4ccc(OCCN5CCCC5)cc4)c3)cc21` [TCMDC-135776], the “% Inhibition” value was 8.365%.

As to `CN(C)CCOc1cc(NC(=O)/C=C/c2cccc3ccccc23)ccc1I` [TCMDC-139119], the “% Inhibition” value is 42.15%.

Regarding `N=c1c2c(n(Cc3ccccc3)c3c1CCC3)CCCC2` [TCMDC-124229], the “% Inhibition” value is -1.262%.

On to `COc1cc(F)c2ncc(Cl)c([C@H](O)CN3CCC(NCc4cc5c(cn4)OCCO5)CC3)c2c1` [TCMDC-135474], for which the “% Inhibition” value is 10.97%.

Take `COc1ccc(-c2nc(NC(=O)CS(=O)(=O)c3ccc(F)cc3)sc2C)cc1` [TCMDC-123523]: the “% Inhibition” value was found to be 53.6%.

Turning to `Cc1ccc2c(=O)n(C)c(=O)n(C)c2n1` [TCMDC-123937], the “% Inhibition” value was 60.67%.

For `CCOc1ccc(C(=O)N2CCOC(CCN3CCC(c4ccccc4)CC3)(c3ccc(Cl)c(Cl)c3)C2)cc1` (stereo not drawn) [TCMDC-135344], the “% Inhibition” value is -65.78%.

In the case of `O=C(c1cccc(-c2cccc(-c3nc4cc(C(F)(F)F)ccc4[nH]3)c2)c1)N1CCCCC1CN1CCC(O)C1` (stereo not drawn) [TCMDC-132346], the “% Inhibition” value amounted to -18.68%.

Regarding `CS(=O)(=O)NCCCNCc1ccc(-c2ccc(-c3nc4cc(C(F)(F)F)ccc4[nH]3)s2)cc1.O=C(O)C(F)(F)F` [TCMDC-133076], the “% Inhibition” value was found to be -24.74%.

Take `N#Cc1ccc(/C=C/C(=O)NCCCCCN2CCCN(C(=O)Nc3ccc(Cl)c(C(F)(F)F)c3)CC2)cc1` [TCMDC-136110]: the “% Inhibition” value is given as 28.79%.

Take `CCCCOc1ccc(-n2c(Nc3ccccc3)nc3cc(S(N)(=O)=O)ccc32)cc1` [TCMDC-135489]: the “% Inhibition” value is listed as -3.968%.

For `COc1ccccc1CNc1ccnc(N2CC(Oc3ccc(F)cc3)C2)n1` [TCMDC-135118], the “% Inhibition” value was 57.67%.

As for `COc1ccccc1N1CCN(Cc2cc(C(C)C)c(C)cc2O)CC1` [TCMDC-124541], the “% Inhibition” value stood at -1.392%.

For the molecule `COc1ccc2nccc([C@@H](O)CN3CCC(NCC4COc5ccccc5O4)CC3)c2c1` (stereo partly drawn) [TCMDC-140733], the “% Inhibition” value came out at 86.29%.

For the molecule `CN(C)CCCOc1ccc(CN2CC[C@H](NC(=O)c3ccc(Cl)c(Cl)c3)C2)cc1Cl` [TCMDC-140272], the “% Inhibition” value worked out at 19.07%.

`COc1ccc(S(=O)(=O)N2CCC(NS(=O)(=O)c3ccc(F)cc3)CC2)cc1` [TCMDC-123512]: the “% Inhibition” value is reported as 11.24%.

On to `FC(F)(F)c1ccc2[nH]c(-c3ccc(-c4cccc(CNCc5cnn(-c6ccccc6)n5)c4)cc3)nc2c1.O=C(O)C(F)(F)F` [TCMDC-132971], for which the “% Inhibition” value was -20.04%.

On to `Cc1cccc2[nH]c(-c3cccc(-c4ccc(NC(=O)Nc5ccc(Cl)c(Cl)c5)cc4)c3)nc12` [TCMDC-133275], for which the “% Inhibition” value is on record as -0.4815%.

As for `Cc1ccc(CN2CCC(Oc3cccc(NC(=O)c4ccc(C(F)(F)F)cc4)c3)CC2)cc1` [TCMDC-133736], the “% Inhibition” value was found to be -34.39%.

For `CCN(CC)CCNc1ccnc2ccc3ccccc3c12` [TCMDC-131800], the “% Inhibition” value was 5.083%.

`NC(N)=Nc1ccc(OCCCCCOc2ccc(N=C(N)N)c(Cl)c2)cc1Cl` [TCMDC-137577]: the “% Inhibition” value was 34.57%.

Regarding `O=C(Nc1ccc(-c2ccccc2)c(OCCN2CCNCC2)c1)c1ccc(-c2ccc(Cl)cc2)cc1` [TCMDC-138818], the “% Inhibition” value is 100.4%.

Regarding `O=C(NCC1CCN(Cc2cccc(F)c2)C1)c1cc(-c2cccc(C(F)(F)F)c2)cs1` (stereo not drawn) [TCMDC-134480], the “% Inhibition” value is given as 4.488%.

For the molecule `CC1CC1C(=O)NC1CCN(CC2(c3ccccc3)CCCCC2)CC1` (stereo not drawn) [TCMDC-124831], the “% Inhibition” value amounted to 61.7%.

In the case of `Cl.OCCNc1nc(Nc2ccc(F)cc2)nc2ccccc12` [TCMDC-123640], the “% Inhibition” value was -1.104%.

Regarding `CC(C)N1CCC(N(Cc2ccc(-c3ccc(C(F)(F)F)cc3)cc2)C(=O)Cn2c(SCc3cccc(F)c3F)nc(=O)c3ccccc32)CC1` [TCMDC-141312], the “% Inhibition” value was determined as 121.2%.

Take `COC(=O)c1ccc2nc(-c3ccc(C(=O)NC4CCN(Cc5ccccc5)CC4)s3)[nH]c2c1` [TCMDC-140426]: the “% Inhibition” value stood at -65.59%.

For `CO/C(=C\C=C/c1cc2cc(Cl)c(Cl)cc2[nH]1)C(=O)NC1CC(C)(C)N(C)C(C)(C)C1` [TCMDC-139106], the “% Inhibition” value is given as -40.37%.

For `NC1CCCN(Cc2cccc(-c3ccc(-c4nc5ccc(F)cc5[nH]4)cc3)c2)C1` (stereo not drawn) [TCMDC-133855], the “% Inhibition” value is recorded as 20.47%.

On to `CC[C@H](C)CNC(=O)c1cncc(-c2cccc(CNC3Cc4ccccc4C3)c2)c1` [TCMDC-134218], for which the “% Inhibition” value worked out at -33.07%.

As for `Cc1ccc2c(N/N=C/c3ccccc3[N+](=O)[O-])cc(C)nc2c1` [TCMDC-142071], the “% Inhibition” value was 26.69%.

Regarding `N=C(N)c1ccc(NC(=O)Cc2nc3ccc(C(=N)N)cc3[nH]2)cc1` [TCMDC-131867], the “% Inhibition” value is given as 10.64%.

Turning to `O=C(C=Cc1ccc(Cl)c(Cl)c1)NCCCCCN1CCC(CCCNS(=O)(=O)c2ccc(F)cc2)CC1` [TCMDC-139589], the “% Inhibition” value is 110.7%.

On to `CCC(CO)NCC(O)Cn1c2ccc(Cl)cc2c2cc(Cl)ccc21` (stereo not drawn) [TCMDC-125711], for which the “% Inhibition” value is on record as 55%.

As to `O=C(NC1CCC(CN2CCC(c3c[nH]c4ccccc34)CC2)CC1)c1csc(-c2ccc(C(F)(F)F)cc2Cl)n1` (stereo not drawn) [TCMDC-140352], the “% Inhibition” value is listed as 52.36%.

Consider `CNCC(O)c1cc(Cl)c(Cl)cc1C` (stereo not drawn) [TCMDC-131255], for which the “% Inhibition” value amounted to 13.21%.

For `CN1CCN(Cc2nc(-c3ccc4c(Nc5ccc(Oc6ccccc6)cc5)ccnc4c3)cs2)CC1` [TCMDC-138409], the “% Inhibition” value came out at 54.56%.

Take `O=C(NCc1cc2c(cc1Cl)OCO2)c1ccc(CNC2CCN(Cc3ccccc3)CC2)cc1` [TCMDC-140786]: the “% Inhibition” value is 7.44%.

On to `Cc1ccc2[nH]c3c(NCCCN4CCOCC4)ncnc3c2c1` [TCMDC-124068], for which the “% Inhibition” value is reported as -37.8%.

Regarding `c1cc(CNCCN2CCNCC2)cc(-c2ccc(-c3nc4ccccc4[nH]3)cc2)c1` [TCMDC-132861], the “% Inhibition” value was 85.05%.

For the molecule `O=c1cc(NCCCNCc2cccc3c2OC(F)(F)O3)[nH]c2ccccc12` [TCMDC-139425], the “% Inhibition” value is on record as -37.26%.

With `NCC1CCCN1Cc1ccc(-c2ccc(-c3nc4cc(C(F)(F)F)ccc4[nH]3)s2)cc1.O=C(O)C(F)(F)F` (stereo not drawn) [TCMDC-133000], the “% Inhibition” value is reported as 16.97%.

Turning to `Nc1ncc(-c2ccc(F)c(Cl)c2)c(N)n1` [TCMDC-137296], the “% Inhibition” value is -16.29%.

Consider `Cc1c(CNCCN2CCCCC2)c(C(=O)O)c(C)n1Cc1ccc(Cl)cc1` [TCMDC-125269], for which the “% Inhibition” value is on record as 31.51%.

With `COc1cc(Br)ccc1N1CCN(CCCCNC(=O)c2ccc(NC(=O)c3ccc(Cl)cc3)cc2)CC1` [TCMDC-138257], the “% Inhibition” value is listed as 6.971%.

Regarding `CCCCCCCc1c(C)[nH]c2cccc(OC)c2c1=O` [TCMDC-138014], the “% Inhibition” value is listed as 32.1%.

For the molecule `CCNc1cc(CC)nc(Nc2ccc(C)cc2)n1` [TCMDC-133992], the “% Inhibition” value is on record as -2.88%.

Turning to `C=CCOC(=O)N1CCC(CNCc2ccc(-c3cccc(-c4nc5cc(F)ccc5[nH]4)c3)cc2)C1.O=C(O)C(F)(F)F` (stereo not drawn) [TCMDC-133044], the “% Inhibition” value is 2.158%.

As for `CN1CCN(c2ccnc3ccc(NC(=O)Nc4ccc5c(c4)CCCC5=O)cc23)CC1` [TCMDC-139261], the “% Inhibition” value is listed as -6.438%.

Regarding `N#Cc1ccc(N2CCN(Cc3ccc(-c4ccc(-c5nc6ccccc6[nH]5)s4)cc3)CC2)nc1.O=C(O)C(F)(F)F` [TCMDC-133119], the “% Inhibition” value is -24.51%.

For `Cc1cc(=O)[nH]c(-n2nc(C)cc2NC(=O)CC(c2ccccc2)c2ccccc2)n1` [TCMDC-124944], the “% Inhibition” value worked out at -15.6%.

In the case of `COc1ccc2cc(C=NNc3nc4ccccc4[nH]3)c(Cl)nc2c1` [TCMDC-124889], the “% Inhibition” value is on record as -71.34%.

As for `COc1cc(C2NCC3(CCOCC3)c3cc4c(cc32)OCCO4)cc(OC)c1OC` (stereo not drawn) [TCMDC-125743], the “% Inhibition” value is reported as -20.6%.
